Mcl1 Bid PPI: Mcl-1/Bid interaction inhibition | Q07820 | TR-FRET Mcl-1/Bid-Dy647 peptide binding, 1536-well | inhibition, % at 21.7 µM | 0.97% of 220,000 active | AID 1021;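 active = compounds that cut the binding signal by more than half at the single screening dose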;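 note: His-tagged Mcl-1 with europium anti-His antibody binding Bid BH3 peptide; 0% = Mcl-1 plus peptide wells and 100% = peptide-only wells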
MCL1 BIM primary: inhibitors of human MCL1 binding to BIM-BH3 peptide | GST-MCL1 / FITC-Bim-BH3 fluorescence polarization | inhibition, % at 10.9 µM | 0.68% of 320,000 active | AID 2057;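 active = inhibition above the mean inhibition of all tested compounds plus 3 SD, set per campaign, cut at about 40% in these data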;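 note: 0% = DMSO wells and 100% = unlabeled Bim-BH3 peptide control; higher means more loss of mP so more displacement of Bim peptide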
Mcl1 Noxa PPI: disrupts binding of human Mcl-1 to Noxa peptide. Q07820. TR-FRET Mcl-1/Noxa peptide binding, 2 h. inhibition, % at 21.7 µM. 1.5% of 220,000 active. AID 1022;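 active = compounds that cut the protein-peptide binding signal by more than 50% relative to plate controls in a single-dose test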;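 note: His-tagged Mcl-1 with rhodamine Noxa BH3 peptide and terbium anti-His antibody; 0% = Mcl-1 plus Noxa peptide wells and 100% = peptide-only wells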
Bim-Mcl-1: human Bim-Mcl-1 interaction inhibition. inhibition, % at 10 µM. Q07820. 0.1% of 190,000 active. Bead-based flow cytometry, Bim peptide-Mcl-1 binding; in the data active = inhibition above about 40%;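 note: 0% = no compound tracer wells and 100% = peptide blocker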
GLD-1 RNA inh: GLD-1-TGE RNA interaction inhibition (C. elegans); purified GLD-1 + fluorescein TGE RNA, fluorescence polarization; inhibition, % at 5.96 µM; 0.44% of 320,000 active; AID 2280; Q17339;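 active = percent inhibition above a per-plate cutoff, the plate mean of test compounds plus 3 SD, cut at about 30% in these data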;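 note: 0% = DMSO wells with GLD-1 and probe and 100% = wells lacking GLD-1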
Target sequence (Q17339 whole entry, looked up): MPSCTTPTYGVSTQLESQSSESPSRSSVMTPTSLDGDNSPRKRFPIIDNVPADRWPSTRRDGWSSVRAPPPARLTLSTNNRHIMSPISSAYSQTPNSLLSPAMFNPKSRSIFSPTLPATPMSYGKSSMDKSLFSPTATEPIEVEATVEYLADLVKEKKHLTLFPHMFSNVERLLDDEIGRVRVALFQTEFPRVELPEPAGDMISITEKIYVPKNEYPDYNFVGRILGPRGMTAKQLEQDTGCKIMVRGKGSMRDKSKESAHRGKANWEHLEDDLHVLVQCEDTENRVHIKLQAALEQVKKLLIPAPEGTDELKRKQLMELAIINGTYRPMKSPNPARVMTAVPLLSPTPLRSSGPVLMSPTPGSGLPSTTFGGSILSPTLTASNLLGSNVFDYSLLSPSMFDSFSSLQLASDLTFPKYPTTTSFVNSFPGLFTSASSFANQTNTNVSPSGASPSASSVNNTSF
BCLXL inh: Bcl-xL (human) inhibition; GST-Bcl-xL / FITC-Bim BH3 peptide fluorescence polarization; 0.7% of 320,000 active; AID 2129; inhibition, % at 10.9 µM; Q07817;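 active = inhibition above the mean of all tested compounds plus 3 SD, cutoff set per campaign, cut at about 30% in these data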;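 note: 0% = DMSO wells and 100% = unlabeled Bim-BH3 peptide competitor; inhibitors lower millipolarization by displacing the labeled peptide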
BCLXL inh confirm: Bcl-xL (human) inhibition, MCL1 counter-screen confirmation; 54% of 1,700 active; inhibition, % at 10.9 µM; GST-Bcl-xL / FITC-Bim BH3 peptide FP binding; shares compounds with MCL1 BIM primary; AID 2166;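 active = inhibition above a cutoff equal to the mean inhibition of all tested compounds plus 3 SD, cut at about 30% in these data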;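 note: 0% = DMSO wells and 100% = unlabeled Bim BH3 control peptide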
MCL1 inh confirm: MCL1-BIM-BH3 interaction inhibition, confirmation; shares compounds with MCL1 BIM primary; 61% of 1,700 active; inhibition, % at 10.9 µM; GST-MCL1 / FITC-Bim-BH3 fluorescence polarization; AID 2168;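 active = inhibition above the average of all tested compounds plus 3 SD, cut at about 40% in these data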;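 note: 0% = DMSO wells and 100% = unlabeled Bim-BH3 control peptide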
* = called active by the depositor; . = no result shown; + = active, no number. Most compounds without a hit are left out; they make up all but 2.3% or so of the library.

SMILES	Mcl1 Bid PPI	MCL1 BIM primary	Mcl1 Noxa PPI	Bim-Mcl-1	GLD-1 RNA inh	BCLXL inh	BCLXL inh confirm	MCL1 inh confirm
COc1ccc2oc(C(=O)Nc3ccc(N4CCOCC4)cc3)c(C)c2c1	.	9	.	.	2	4	.	.
CN(C)C1=NCCN1CCC1CCCCC1	.	0	.	.	11	-2	.	.
O=C(O)CN1C(=O)/C(=C\c2ccccc2OCc2ccc(Cl)cc2Cl)SC1=S	.	55*	.	.	-4	17	31*	45*
CCOc1ccc2noc3c2c1C(=O)c1ccccc1-3	-6	174*	43	0	171*	152*	146*	171*
Cc1cc(C)n2nc(C(=O)OCC(=O)Nc3ccc(F)cc3F)nc2n1	.	0	.	.	0	-1	.	.
CCOC(=O)C1=C(CSc2nc3c(cc2C#N)CN(C)CC3)OC(N)=C(C#N)C1c1ccccc1 (stereo unspecified)	-16	85*	33	-4	27	68*	16	8
Nc1ccc(Nc2ccccc2)c(S(=O)(=O)O)c1	-20	42*	41	.	2	25	48*	78*
O=C1OCCN1C(=O)[C@H]1[C@H](c2ccc(F)cc2)C(c2ccc(F)cc2)=NN1c1ccc(Br)cc1	-6	-2	-98	-2	5	5	.	.
On1ccccc1=S	.	68*	.	.	0	1	2	2
CCC(=O)NCCn1c(C)cc2ccccc21	-37	18	2	2	25	19	.	.
Cc1cccn2c(=O)c3cc(C(=O)NCc4ccco4)c(=N)n(C(C)C)c3nc12	3	90*	20	0	49*	84*	39*	63*
CN(C)c1ccc2nc3c(=O)[nH]c(=O)nc-3n(CC(O)C(O)C(O)CO)c2c1 (stereo unspecified)	.	+	.	.	163*	190*	150*	174*
Cc1ccc(N2C(=O)c3cccc4c(N5CCN(C)CC5)ccc(c34)C2=O)c2cccnc12	-3	+	-5	0	137*	+	+	+
COc1ccc(NC(=O)/C=C/c2cccc(Br)c2)cn1	.	99*	.	.	67*	91*	74*	86*
O=C(N/N=C/c1ccc(O)c(O)c1O)/C(=C/c1ccc([N+](=O)[O-])cc1)NC(=O)c1ccccc1	-101	41*	87*	5	5	20	33*	63*
COC(=O)c1cc2c(C)c(C)c3ccccn3c-2c1C(=O)OC	-19	115*	-6	2	86*	112*	71*	81*
COc1ccc(N2CCN(C(=O)CNC(=O)c3ccco3)CC2)cc1	.	-3	.	.	1	-2	.	.
O=C(NNC(=O)c1ccccc1Br)c1cnccn1	.	.	.	.	-7	.	.	.
CCCC1Oc2ccccc2C(=O)N(CC(=O)c2ccc3c(c2)OCCO3)C1=O (stereo unspecified)	.	-6	.	.	3	2	.	.
Oc1ccc(N=C/C=C/c2cccc(Br)c2)cc1-c1nc2ccccc2s1	-69	50*	62*	-2	22	36*	18	18
Nc1c(C(=O)Nc2ccc(S(=O)(=O)N3CCCC3)cc2)sc2nc3ccc(OC(F)(F)F)cc3cc12	-38	48*	17	1	23	57*	36*	42*
CCc1ccc[n+](-c2[nH]c(=O)sc2/C=N/NC([S-])=Nc2ccccc2)c1	-24	144*	47	-7	108*	122*	154*	185*
Cc1cc2c(c(C)c1CCO)C(=O)[C@H](C)C2	.	.	.	.	6	.	.	.
C=CCn1c(=O)/c(=C/c2cc(OC)c(OC)c(OC)c2)s/c1=C(/C#N)c1nc2ccccc2n1C	-7	123*	19	-1	1	112*	145*	169*
COc1sc(SC)cc1/C=N/NC(=O)c1ccncc1	.	4	.	.	7	13	.	.
SMILES	Mcl1 Bid PPI	MCL1 BIM primary	Mcl1 Noxa PPI	Bim-Mcl-1	GLD-1 RNA inh	BCLXL inh	BCLXL inh confirm	MCL1 inh confirm
c1ccc(Nc2ccccc2Nc2ccccn2)nc1	3	98*	9	-3	141*	98*	18	29
O=C(Cn1cnc2ccccc2c1=O)NC1CCS(=O)(=O)C1 (stereo unspecified)	.	-6	.	.	8	-2	.	.
Cc1c(C(=O)N2CCCCC2)c(S(=O)(=O)N2CCC(C)CC2)c(C)n1C	.	-4	.	.	0	-2	.	.
Cc1oc2cc(O)ccc2c(=O)c1-c1nncn1-c1ccccc1	-30	109*	39	0	113*	113*	119*	139*
CNC(=O)COC(=O)c1ccccc1C(=O)c1ccc(Cl)c([N+](=O)[O-])c1	-21	.	9	-4	.	.	.	.
Cc1cc(C=C2C(=O)c3ccccc3C2=O)c(C)n1C	-27	71*	32	1	26	51*	34*	55*
COc1cc(/C=N/NC(=O)c2ccccc2)ccc1O	-32	3	15	0	2	-2	.	.
N=c1c(C(=O)NCc2ccco2)cc2c(=O)n3ccccc3nc2n1C1CCCC1	.	63*	.	.	22	54*	157*	194*
Cc1ccc(C2C3CN(C(C)C)CC=C3C(C#N)=C(N)C2(C#N)C#N)cc1 (stereo unspecified)	-39	116*	8	-6	109*	109*	59*	104*
Cc1cc2nc3ccc(N(C)C)cc3nc2cc1N	.	126*	.	.	41*	120*	128*	143*
O=C(CNC(=O)Cc1cccc2ccccc12)NCc1ccc(F)cc1	.	1	.	.	-2	4	.	.
CN(CCC#N)C(=O)COC(=O)c1c2c(nc3ccccc13)/C(=C/c1ccco1)CC2	63*	67*	85*	22	-23	44*	40*	48*
Cn1nc([N+](=O)[O-])c(C(C#N)c2ccccn2)c(Cl)c1=O (stereo unspecified)	-26	60*	5	-1	25	48*	23	15
C1CCCN(c2nc3nonc3nc2N2CCCCCC2)CC1	-10	-1	4	-1	6	6	.	.
CCC(c1nnc(SCC(=O)Nc2c(F)cccc2F)n1Cc1ccccc1)N(C)C (stereo unspecified)	.	-2	.	.	2	4	.	.
N#C/C(=C\c1ccc(O)c(O)c1)C(=O)NCCc1ccccc1	.	42*	.	.	3	4	31*	45*
Clc1ccc(OCCNCCc2ccccc2)cc1	.	3	.	.	-2	0	.	.
O=C(CCCN1C(=O)/C(=C\c2cccs2)SC1=S)Nc1ccc(O)cc1C(=O)O	.	19	.	.	-3	17	.	.
Cc1c(C(=O)O)sc2nc(CSc3nnc(-c4ccc(F)cc4)n3C)[nH]c(=O)c12	-33	3	15	2	-4	1	.	.
